Only some compounds are listed: those with a hit (about 1.2% of all), similar ones and a draw of the others.
RGS8-Gao reg: regulators of human RGS8-Galphao interaction | multiplexed bead flow cytometry, RGS8-Galphao binding; actives lie on both sides | response (percent of control binding), % at 10 µM | 220,000 compounds, 0.34% hits | AID 1423; in the data active means response below about 60% or above about 140%; inactive means in between;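 further: Galphao activated as the GDP aluminium fluoride complex binding bead-coupled RGS8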
Target sequence (P09471 whole entry, looked up): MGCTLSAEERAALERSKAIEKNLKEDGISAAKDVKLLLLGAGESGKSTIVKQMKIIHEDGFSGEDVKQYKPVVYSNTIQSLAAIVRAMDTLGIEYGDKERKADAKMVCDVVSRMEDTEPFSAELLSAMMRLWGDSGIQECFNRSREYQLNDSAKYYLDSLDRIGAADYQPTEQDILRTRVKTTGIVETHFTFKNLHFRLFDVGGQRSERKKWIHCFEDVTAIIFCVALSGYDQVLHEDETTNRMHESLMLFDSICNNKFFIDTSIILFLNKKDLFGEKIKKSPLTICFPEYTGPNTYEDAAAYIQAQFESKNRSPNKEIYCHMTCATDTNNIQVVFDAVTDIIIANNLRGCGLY
Avidin bead fluor: compound fluoresces at 488/530 nm on avidin beads. fluorescence (KMESF) at 10 µM. AID 1775. compound fluorescence 488/530 nm, flow cytometry; active compounds read high. 220,000 compounds, 0.38% hits; in the data active means fluorescence above about 47
GSH fluor: compound fluoresces at 488/530 nm on GSH beads; GSH beads flow cytometry, compound fluorescence 488/530 nm; active compounds read high; fluorescence (KMESF) at 10 µM; 190,000 compounds, 0.25% hits; AID 1776; in the data active means fluorescence above about 89;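 further: glutathione beads carrying GST-tagged Bcl family fusion proteins plus one bare bead set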
RGS7-Gao reg: human RGS7-Galphao interaction regulation; P09471; Multiplexed bead flow cytometry, RGS7-Galphao binding; actives lie on both sides; binding response (% of control), % at 10 µM; 220,000 compounds, 0.35% hits; AID 1439; in the data active means binding response below about 49% or above about 150%; inconclusive means no clear call, values can overlap the other calls; inactive means in between;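 further: fluorescent Galphao held in activated GDP-AlF4 state binding bead-coupled RGS7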
RGS16-Gao HTS: modulates binding between human RGS16 and Galphao. 220,000 compounds, 0.38% hits. binding response (% of control), % at 10 µM. O15492+P09471. bead-based flow cytometry RGS16-Galphao binding, fluorescence; actives lie on both sides; call rule not given here;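 further: Galphao activated by GDP with aluminum fluoride before binding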
Target sequence (O15492 whole entry, looked up): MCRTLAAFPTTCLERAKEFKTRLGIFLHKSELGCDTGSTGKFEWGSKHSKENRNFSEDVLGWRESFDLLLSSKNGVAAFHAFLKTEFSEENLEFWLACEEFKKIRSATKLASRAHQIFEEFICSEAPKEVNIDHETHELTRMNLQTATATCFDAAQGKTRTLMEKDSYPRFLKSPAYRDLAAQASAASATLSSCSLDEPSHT
Target sequence (P09471 whole entry, looked up): as the sequence (P09471 whole entry, looked up) above
RGS4-Gao reg: modulates binding of RGS4 to human Galphao | P09471 | Multiplexed bead flow cytometry; actives lie on both sides | binding response (% of control), % at 10 µM | 220,000 compounds, 0.33% hits; in the data active means binding response below about 49% or above about 150%; inactive means in between;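 further: fluorescent Galphao activated with aluminum fluoride binding bead-coupled RGS4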
Large screens that a line does not name were inactive; [ ] = another dose, or the depositor's remark.

COc1cc2c3nnc(-c4ccc(F)cc4)c-3cn(Cc3cccc(F)c3)c2cc1OC	GSH fluor 90
Cc1nn(C)c(C)c1NC(=O)c1ccccc1NC(=O)Nc1ccccc1	RGS7-Gao reg inconclusive (no result: GSH fluor)
COC(=O)CSc1cc(C(=O)c2nccn2C)c2ccccc2n1	GSH fluor 271
NC(=S)n1[nH]c(-c2ccc([N+](=O)[O-])cc2)c(N=Nc2ccccc2[N+](=O)[O-])c1=O	GSH fluor 453
Cc1cc(NC(=O)C2(c3ccccc3)CCCC2)no1	Avidin bead fluor 59
C=C(C)CSc1cc(C)nc2c(-c3ccccc3)c(C)nn12	RGS7-Gao reg inconclusive (no result: GSH fluor)
CCSC1=N/C(=C\c2ccc3c(c2)OCO3)C(=O)S1	none
Nn1c(SCc2cn3ccsc3n2)nnc1-c1ccncc1	GSH fluor 266
O=c1c2ccccc2c(C=NC2CCS(=O)(=O)C2)c(O)n1-c1ccccc1 (configuration not stated)	none
O=C(CSc1nc(-c2ccco2)cc(C(F)(F)F)n1)Nc1cccnc1	Avidin bead fluor 59
COc1ccc(C2=C(O)C(C)N(c3ccccc3)C2=N)cc1OC (configuration not stated)	Avidin bead fluor 53
c1ccc2c3c([nH]c2c1)-c1[nH]ncc1CC3	GSH fluor 265
Fc1ccc(N2CCN(c3ccc4c(C(F)(F)F)cc(C(F)(F)F)nc4n3)CC2)cc1	Avidin bead fluor 92
COc1ccc(Cl)cc1C(=O)Nc1nnn(C)n1	GSH fluor 257
CCOC(=O)c1nc(C)nc(Sc2n[nH]c(-c3ccc(C(C)(C)C)cc3)n2)c1C	RGS7-Gao reg inconclusive (no result: GSH fluor)
COC(=O)c1ccc(COc2ccccc2/C=N/NC(=O)c2cccnc2)cc1	none
CS(=O)(=O)N1CCN(c2ccccc2NC(=O)c2cccs2)CC1	Avidin bead fluor 47
O=C(COC(=O)c1ccccc1Oc1ccccc1)NC1CCS(=O)(=O)C1 (configuration not stated)	Avidin bead fluor 48
OCC(O)C1OC(Nc2ccc(Cl)cc2)C(O)C1O (configuration not stated)	RGS7-Gao reg inconclusive (no result: GSH fluor)
Cc1cccc(C)c1Nc1c(-c2ccccn2)nc2ccccn12	none
N#C/C(=C\c1ccc(O)c(O)c1)S(=O)(=O)c1ccccc1	RGS8-Gao reg 154.9[activator], RGS7-Gao reg 203.3[activator], RGS16-Gao HTS 259.4[activator], RGS4-Gao reg 223.3[activator] (no result: Avidin bead fluor)
CC(C)CNc1cc(Cl)c(S(=O)(=O)NCC(C)C)cc1C(=O)O	Avidin bead fluor 85
Cc1nc2ccccc2nc1OCC(=O)Nc1cc(C(F)(F)F)ccc1N1CCOCC1	none
CCOc1ccc(Cl)cc1S(=O)(=O)n1cnc2ccccc21	none
CC1CCN(CC(CS(=O)(=O)c2ccc([N+](=O)[O-])cc2)N2CCC(C)CC2)CC1 (configuration not stated)	RGS7-Gao reg inconclusive (no result: GSH fluor)
NC(=O)c1ccc(NC(=O)COC(=O)/C=C/c2ccc3c(c2)OCO3)cc1	RGS7-Gao reg inconclusive (no result: GSH fluor)
O=C1CCCc2ccccc2N1Cc1cccc(F)c1	none
COCCOc1ccc(C(F)(F)F)cc1NC(=O)c1ccc(C)cc1	Avidin bead fluor 59
S=C(N/N=C/c1cccc2ccccc12)Nc1cccc(Cl)c1	RGS7-Gao reg inconclusive (no result: GSH fluor)
Cc1ccc(C)c(OCC(=O)N/N=C/c2c(C)nn(-c3ccccc3)c2Cl)c1	Avidin bead fluor 56
COc1cc(N2CCCC2)c(OC)cc1/C=C(/C#N)c1ccc(Br)cc1	Avidin bead fluor 59
CC(O)CNc1cnccn1 (configuration not stated)	RGS7-Gao reg inconclusive
CCn1c(SCC(=O)Nc2ccc(-c3nc4ccc(C)cc4s3)cc2)nnc1-c1ccccc1	Avidin bead fluor 256
Nc1[nH]nc2nc(-c3ccccc3)[nH]c(=O)c12	RGS7-Gao reg inconclusive (no result: GSH fluor)
COc1cc2[nH]c(=O)n(CCCCCC(=O)NCCc3c[nH]c4ccccc34)c(=O)c2cc1OC	Avidin bead fluor 49
O=C(/C=C/c1cc([N+](=O)[O-])ccc1OC(F)F)NCc1ccc(Cl)cc1	GSH fluor 264
CC(C)c1cc(C(=O)O)c2cnn(C(C)C)c2n1	RGS7-Gao reg inconclusive (no result: GSH fluor)
Cc1nc2c(sc3nc(N4CCOCC4)c4c(c32)CC(C)(C)OC4)c(-c2ccc(Cl)cc2)c1C(=O)O	RGS7-Gao reg inconclusive (no result: GSH fluor)
CCN(CC)S(=O)(=O)C1CCS(=O)(=O)C1 (configuration not stated)	GSH fluor 242
COc1cc(NC(=S)NC(=O)c2cc(C)cc(C)c2)ccc1NC(=O)c1cccs1	GSH fluor 104
CCOC(=O)c1ccccc1NC(=O)CSc1nc2c(c(=O)n(C)c(=O)n2C)n1C	none
CNc1nc(-c2ccc3c(c2)CCN3C(=O)c2ccc(F)cc2)cs1	none
N#CC1=C(N)Oc2n[nH]c(-c3cccs3)c2C1c1ccccc1C(=O)O (configuration not stated)	none
Cc1nc(CNC(=O)CC2C(=O)NCCN2Cc2ccoc2)nc2c1CCCC2 (configuration not stated)	RGS7-Gao reg inconclusive (no result: GSH fluor)
Cc1ccc(S(=O)(=O)Nc2nc(C)cc(NCCN)n2)cc1	GSH fluor 279
CCOC(=O)C=C(C(=O)OCC)C(=O)OCC	none
C=CCN(C(=O)Nc1ccc(Cl)cc1)C1CC(=O)N(c2ccc(OC)cc2)C1=O (configuration not stated)	none
CN(CCN1CCc2ccccc2C1)Cc1nc(Cc2ccccc2F)no1	RGS8-Gao reg 27, RGS7-Gao reg 17, RGS16-Gao HTS 20, RGS4-Gao reg 28
Cc1oc(S(=O)(=O)N2CCOCC2)cc1C(=O)Nc1ccc(Cl)cc1	RGS7-Gao reg inconclusive (no result: GSH fluor)
COc1ccccc1CNC(=O)C1CC(c2ccccc2[N+](=O)[O-])=NO1 (configuration not stated)	Avidin bead fluor 49
Cc1c(NC(=O)CNCc2ccc3c(c2)OCO3)c(=O)n(-c2ccccc2)n1C	RGS7-Gao reg inconclusive (no result: GSH fluor)
O=C(Cc1ccccc1[N+](=O)[O-])NCc1ccc(Cl)cc1Cl	none
CCc1c(C)sc(NC(=O)C2CCCO2)c1C#N (configuration not stated)	GSH fluor 139
O=C(Nc1ccccc1)Nc1nccs1	none
CNC(=O)CCCCC(=O)N/N=C/c1ccc(Cl)cc1Cl	RGS7-Gao reg inconclusive (no result: GSH fluor)
CC1CCCN(C(=O)C2CCN(CCCc3ccccc3)CC2)C1 (configuration not stated)	none
NS(=O)(=O)c1cccc(NS(=O)(=O)c2cccc(C(F)(F)F)c2)c1	RGS7-Gao reg inconclusive (no result: GSH fluor)
Cc1cc2cc(C)c3nnc(SCC(=O)N4CCCc5ccccc54)n3c2cc1C	none
O=C(Nc1ccccc1NC(=O)c1ccco1)c1ccco1	RGS8-Gao reg 6.2, RGS7-Gao reg -19, RGS16-Gao HTS -27, RGS4-Gao reg -45
O=C1CN(C(=O)c2ccccc2F)c2ccccc2N1	none

Compound activity: PubChem, NMMLSC
